Reference: PubChem BioAssay (NCI)
Compounds without any hit were thinned out: in the full panel of roughly 79,000, 15% have a hit. Calls of active or inactive are those of the source. Rule as the data show it: active = growth inhibition above about 70%; inactive = the rest.

Assay: NCI Yeast Anticancer Drug Screen. Data for the rad50EPP+ strain (AID 151);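 also: 0% = growth of vehicle-treated control cultures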
Conditions: S. cerevisiae rad50 mutant strain, stronger effect = higher value
Method: Growth inhibition of yeast strains with defined genetic alterations is measured as a screen for potential anti-cancer activity. Selected strains with alterations in DNA damage repair or cell cycle control were exposed to compounds and growth inhibition was measured relative to vehicle treated controls. The strain used in this assay is rad50EPP+

Measured: growth inhibition

CCCCCCCSCC1C(=O)C23C(O)C1CCC2C12COC3(O)C(O)C1C(C)(C)CCC2O (stereo not given)
inactive: at 1.2 µM 26% | at 3.7 µM 27% | at 11.0 µM 32% | at 33.0 µM 28% | at 100.0 µM 6%

COc1ccc2nc3cccc([N+](=O)[O-])c3c(NCCCCCC(=O)O)c2c1
active: at 3.7 µM 81% | at 11.0 µM 95% | at 33.0 µM 97% | at 100.0 µM 98%
inactive: at 1.2 µM 38%

CC1=NN(C(=O)c2ccccc2O)C(=O)/C1=C/c1ccco1
active: at 100.0 µM 93%
inactive: at 1.2 µM 9% | at 3.7 µM 45% | at 11.0 µM 49% | at 33.0 µM 48%

Oc1c2c(c(O)c3ccccc13)C1(N=N2)c2ccccc2Oc2ccccc21
inactive: at 1.2 µM 8% | at 3.7 µM 54%
active: at 11.0 µM 93% | at 33.0 µM 95% | at 100.0 µM 85%

CCOC(=O)/C(=C/c1cccc(Cl)c1)N(CC)CC
inactive: at 1.2 µM 37% | at 3.7 µM 29% | at 11.0 µM 34% | at 33.0 µM 45% | at 100.0 µM 57%

CN(C)CCNc1ccc2ncn3c4ccc(O)cc4c(=O)c1c23
inactive: at 1.2 µM -33% | at 3.7 µM -12% | at 11.0 µM -21% | at 33.0 µM -1% | at 100.0 µM 5%

CC(C)(C)c1ccc2c(c1)C(=O)c1ccccc1C2=O
inactive: at 1.2 µM -9% | at 3.7 µM -1% | at 11.0 µM 18% | at 33.0 µM 27% | at 100.0 µM 28%

CCc1c(Cl)c(C)c(Cl)c(O)c1Cl
active: at 33.0 µM 87% | at 100.0 µM 96%
inactive: at 1.2 µM -7% | at 3.7 µM 0% | at 11.0 µM 32%
